In the supplement of paper PMC10849652:
The full data set covers some 8,800 targets. This sample favours those with a hit. About 0.5% of all pairs of compound and target were hits. Values without a mark were called inactive.

What was measured:
Experiment in all cases: log2 fold change, soluble protein after heating vs DMSO (PISA); higher = thermal stabilisation; K562 lysate, 10 uM; active = over 0.2 and 3.5 SD of the protein, either way, in both replicates (recomputed)
[1] = compound: C#Cc1cccc(Nc2ncnc3cc(OCCOC)c(OCCOC)cc23)c1 [erlotinib]
Summary of the method: (§1)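 A 30 min treatment with 10 μM compound was applied to crude K562 extract at 1 mg/mL protein in PBS pH 7.4 with 1 mM MgCl2. Heating for 3 min spanned 48°C-58°C, after which aliquots were pooled, adjusted to 0.5% NP-40 at 4°C and spun at 21,000xg for 90 min. TMTpro 16plex LC-MS/MS of the supernatant, with channel sums equalised, gave values recorded as log-two fold change in thermal stability against solvent controls, from duplicates.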

[2] = compound: C/C(=N\NC(=O)C1=CC(=CC=C1)S(=O)(=O)N2CCOCC2)/C3=C(C=CC(=C3)Cl)O
Summary of the method: as §1

[3] = compound: C1=CC(=CC=C1C2=NC3=C(N2)C=C(C=C3)C(=O)N)OC4=CC=C(C=C4)Cl
Summary of the method: as §1

[4] = compound: C1=CC2=C(C=CC(=C2)/C=C\3/C(=O)NC(=NCC4=CC=CS4)S3)N=C1
Summary of the method: as §1

[5] = compound: C1=CC2=NC=CN=C2C=C1/C=C/3\C(=O)NC(=O)S3
Summary of the method: as §1

[6] = compound: C1=CC=C(C=C1)C2=NC(=C(N2)C3=CC=NC=C3)C4=CC(=C(C=C4)Cl)O
Summary of the method: as §1

[7] = compound: C1=CC=C2C(=C1)C3=NNC4=CC=CC(=C43)C2=O
Summary of the method: as §1

[8] = compound: C1CCN(C1)C(=O)NC2=CC=CC(=C2)NC3=NC=C(C(=N3)NCCC4=CN=CN4)Br
Summary of the method: as §1

[9] = compound: C1CN(CCC1(CC2=CC=C(C=C2)Cl)N)C3=NC=NC4=C3C=CN4
Summary of the method: as §1

[10] = compound: C1COCCN1CCN2C3=CC=CC=C3N=C2NC(=O)C4=CC(=CC=C4)[N+](=O)[O-] [IRAK-1-4 Inhibitor I]
Summary of the method: as §1

[11] = compound: C=CC(=O)N1CCC[C@@H](n2nc(-c3ccc(Oc4ccccc4)cc3)c3c(N)ncnc32)C1 [ibrutinib]
Summary of the method: as §1

[12] = compound: CC(C)(C)Cn1c(N)nc2ccc(-c3[nH]c(C(C)(C)C)nc3-c3ccc(F)cc3)nc21 [ralimetinib]
Summary of the method: as §1

[13] = compound: CC(C)(O)CC(=O)NCCn1ccc2ncnc(Nc3ccc(Oc4cccc(C(F)(F)F)c4)c(Cl)c3)c21
Summary of the method: as §1

[14] = compound: CC(C)C1=C2N=C(C=C(N2N=C1)NCC3=CC=CC=C3)NCCCCCCN
Summary of the method: as §1

[15] = compound: CC1=C(C=C(C=C1)NC(=O)C2=CC(=CC=C2)C(C)(C)C#N)NC3=CC4=C(C=C3)N=CN(C4=O)C
Summary of the method: as §1

[16] = compound: CC1=C(C=C(C=C1)NC(=O)C2=CC(=CC=C2)N(C)C)NC(=O)C3=CC=C(C=C3)O
Summary of the method: as §1

[17] = compound: CC(=O)c1cnc2ccc(-c3cc(Cl)c(O)c(Cl)c3)nc2c1N[C@H]1CC[C@H](CN(C)C)CC1
Summary of the method: as §1

[18] = compound: CC1=C(C(CC(=O)N1)C2=CC=C(C=C2)C(F)(F)F)C(=O)NC3=C(C=C4C(=C3)C=NN4)F
Summary of the method: as §1

[19] = compound: CC1=C(C2=C(C=C1)C(=O)C3=CC=CC=C3N2CCCN)C
Summary of the method: as §1

[20] = compound: CC1=CC=C(C=C1)SC2=C3C=C(SC3=CN=C2)C(=O)N
Summary of the method: as §1

Chain of UniProt Q01664 (Q01664 whole entry, looked up): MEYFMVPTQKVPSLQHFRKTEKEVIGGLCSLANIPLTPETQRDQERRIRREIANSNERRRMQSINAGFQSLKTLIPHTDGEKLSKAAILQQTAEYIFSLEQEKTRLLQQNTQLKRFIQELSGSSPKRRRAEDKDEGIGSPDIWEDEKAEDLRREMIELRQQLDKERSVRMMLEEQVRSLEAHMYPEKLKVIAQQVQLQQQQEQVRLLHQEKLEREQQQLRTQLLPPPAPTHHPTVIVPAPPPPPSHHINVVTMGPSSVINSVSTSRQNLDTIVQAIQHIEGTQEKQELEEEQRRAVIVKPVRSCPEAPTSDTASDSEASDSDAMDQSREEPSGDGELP
Chain of UniProt P43897 (P43897 whole entry, looked up): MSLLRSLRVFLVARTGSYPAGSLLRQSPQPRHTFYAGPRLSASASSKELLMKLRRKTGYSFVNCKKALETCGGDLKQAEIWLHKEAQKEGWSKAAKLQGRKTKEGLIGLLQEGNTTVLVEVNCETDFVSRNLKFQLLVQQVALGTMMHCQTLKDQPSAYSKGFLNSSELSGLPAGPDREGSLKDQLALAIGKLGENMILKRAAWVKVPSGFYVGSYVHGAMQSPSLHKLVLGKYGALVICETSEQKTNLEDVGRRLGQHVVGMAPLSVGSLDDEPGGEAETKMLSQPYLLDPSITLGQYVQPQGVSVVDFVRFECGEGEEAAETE
Chain of UniProt Q9NUJ3 (Q9NUJ3 whole entry, looked up): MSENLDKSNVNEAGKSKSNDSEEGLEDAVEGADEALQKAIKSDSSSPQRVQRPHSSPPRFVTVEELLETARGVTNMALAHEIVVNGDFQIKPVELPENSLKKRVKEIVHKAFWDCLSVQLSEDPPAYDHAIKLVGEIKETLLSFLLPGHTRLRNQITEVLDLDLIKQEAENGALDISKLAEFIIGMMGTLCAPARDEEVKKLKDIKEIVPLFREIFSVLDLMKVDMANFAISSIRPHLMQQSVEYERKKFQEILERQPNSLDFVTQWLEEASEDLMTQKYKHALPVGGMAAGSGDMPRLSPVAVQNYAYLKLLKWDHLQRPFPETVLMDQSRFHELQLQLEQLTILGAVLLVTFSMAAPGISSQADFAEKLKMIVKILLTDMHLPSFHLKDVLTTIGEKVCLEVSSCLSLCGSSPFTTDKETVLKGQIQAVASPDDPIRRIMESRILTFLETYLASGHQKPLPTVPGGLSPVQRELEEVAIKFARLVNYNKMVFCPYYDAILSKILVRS
Chain of UniProt Q8NDZ6 (Q8NDZ6 whole entry, looked up): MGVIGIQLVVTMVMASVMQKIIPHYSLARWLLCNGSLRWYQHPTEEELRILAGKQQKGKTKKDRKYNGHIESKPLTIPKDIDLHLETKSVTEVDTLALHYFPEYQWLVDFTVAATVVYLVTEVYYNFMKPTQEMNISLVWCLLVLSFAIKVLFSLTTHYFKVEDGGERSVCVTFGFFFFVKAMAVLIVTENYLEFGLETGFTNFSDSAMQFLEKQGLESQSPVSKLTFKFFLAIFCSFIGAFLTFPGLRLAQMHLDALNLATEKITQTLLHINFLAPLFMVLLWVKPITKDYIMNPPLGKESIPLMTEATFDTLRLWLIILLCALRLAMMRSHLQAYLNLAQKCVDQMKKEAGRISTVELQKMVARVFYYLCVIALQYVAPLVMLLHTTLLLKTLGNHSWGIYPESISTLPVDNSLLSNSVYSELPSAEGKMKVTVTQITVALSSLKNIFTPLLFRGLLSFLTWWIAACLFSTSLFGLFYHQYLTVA
Chain of UniProt O43399 (O43399 whole entry, looked up): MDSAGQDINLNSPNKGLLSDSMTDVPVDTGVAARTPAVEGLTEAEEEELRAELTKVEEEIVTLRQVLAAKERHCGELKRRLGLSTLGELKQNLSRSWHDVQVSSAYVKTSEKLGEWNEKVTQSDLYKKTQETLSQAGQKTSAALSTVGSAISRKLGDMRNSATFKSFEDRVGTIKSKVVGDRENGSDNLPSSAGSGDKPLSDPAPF
Chain of UniProt Q96LJ8 (Q96LJ8 whole entry, looked up): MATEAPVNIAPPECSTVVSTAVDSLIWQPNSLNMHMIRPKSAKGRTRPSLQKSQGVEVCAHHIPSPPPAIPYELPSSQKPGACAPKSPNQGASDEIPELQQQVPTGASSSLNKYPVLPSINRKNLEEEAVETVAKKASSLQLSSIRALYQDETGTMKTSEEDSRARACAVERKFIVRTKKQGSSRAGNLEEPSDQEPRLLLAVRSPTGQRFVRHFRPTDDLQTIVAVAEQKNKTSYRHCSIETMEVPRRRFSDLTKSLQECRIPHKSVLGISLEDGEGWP
Chain of UniProt A6NHL2 (A6NHL2 whole entry, looked up): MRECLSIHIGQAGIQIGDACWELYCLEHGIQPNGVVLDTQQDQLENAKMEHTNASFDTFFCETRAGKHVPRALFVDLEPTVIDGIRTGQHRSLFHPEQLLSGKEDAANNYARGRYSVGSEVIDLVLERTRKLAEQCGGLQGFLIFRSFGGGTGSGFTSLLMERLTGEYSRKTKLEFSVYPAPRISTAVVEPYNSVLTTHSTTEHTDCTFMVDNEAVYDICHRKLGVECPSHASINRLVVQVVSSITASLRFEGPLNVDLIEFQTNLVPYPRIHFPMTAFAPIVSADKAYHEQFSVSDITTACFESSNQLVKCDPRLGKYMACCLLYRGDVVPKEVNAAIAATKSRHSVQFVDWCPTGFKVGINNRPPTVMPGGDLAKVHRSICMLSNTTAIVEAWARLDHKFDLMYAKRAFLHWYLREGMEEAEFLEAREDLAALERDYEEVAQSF
Chain of UniProt P61960 (P61960 whole entry, looked up): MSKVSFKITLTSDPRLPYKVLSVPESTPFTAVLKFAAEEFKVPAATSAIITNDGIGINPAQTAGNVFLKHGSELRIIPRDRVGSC
Chain of UniProt Q14166 (Q14166 whole entry, looked up): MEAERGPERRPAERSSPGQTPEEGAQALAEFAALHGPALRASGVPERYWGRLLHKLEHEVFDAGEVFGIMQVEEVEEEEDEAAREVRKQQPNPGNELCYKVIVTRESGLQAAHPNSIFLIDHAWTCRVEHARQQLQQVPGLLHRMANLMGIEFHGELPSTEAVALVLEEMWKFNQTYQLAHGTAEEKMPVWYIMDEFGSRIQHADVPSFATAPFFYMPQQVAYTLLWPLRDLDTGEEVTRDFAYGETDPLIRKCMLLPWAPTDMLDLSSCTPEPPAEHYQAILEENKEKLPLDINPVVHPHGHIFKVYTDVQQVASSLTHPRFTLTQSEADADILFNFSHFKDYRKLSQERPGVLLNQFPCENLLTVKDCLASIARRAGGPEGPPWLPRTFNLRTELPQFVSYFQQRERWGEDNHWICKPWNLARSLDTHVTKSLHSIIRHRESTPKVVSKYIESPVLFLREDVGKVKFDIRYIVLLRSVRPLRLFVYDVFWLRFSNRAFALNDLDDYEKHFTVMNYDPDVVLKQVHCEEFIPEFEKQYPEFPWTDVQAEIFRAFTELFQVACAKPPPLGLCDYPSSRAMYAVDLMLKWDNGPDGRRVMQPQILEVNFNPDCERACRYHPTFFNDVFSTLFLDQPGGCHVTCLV
Chain of UniProt O43615 (O43615 whole entry, looked up): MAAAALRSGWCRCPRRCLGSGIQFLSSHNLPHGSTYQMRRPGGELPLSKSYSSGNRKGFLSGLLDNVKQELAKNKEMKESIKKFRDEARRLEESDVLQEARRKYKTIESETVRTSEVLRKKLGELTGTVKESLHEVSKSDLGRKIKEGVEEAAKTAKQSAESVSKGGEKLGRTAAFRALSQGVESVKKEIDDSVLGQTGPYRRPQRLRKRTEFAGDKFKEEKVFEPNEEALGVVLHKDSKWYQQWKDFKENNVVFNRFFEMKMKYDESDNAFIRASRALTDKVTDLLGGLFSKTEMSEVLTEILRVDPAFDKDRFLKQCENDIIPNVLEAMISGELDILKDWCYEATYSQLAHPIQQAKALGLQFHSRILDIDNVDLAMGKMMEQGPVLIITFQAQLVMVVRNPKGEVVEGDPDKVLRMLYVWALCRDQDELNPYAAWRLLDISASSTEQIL
Chain of UniProt Q8TBZ6 (Q8TBZ6 whole entry, looked up): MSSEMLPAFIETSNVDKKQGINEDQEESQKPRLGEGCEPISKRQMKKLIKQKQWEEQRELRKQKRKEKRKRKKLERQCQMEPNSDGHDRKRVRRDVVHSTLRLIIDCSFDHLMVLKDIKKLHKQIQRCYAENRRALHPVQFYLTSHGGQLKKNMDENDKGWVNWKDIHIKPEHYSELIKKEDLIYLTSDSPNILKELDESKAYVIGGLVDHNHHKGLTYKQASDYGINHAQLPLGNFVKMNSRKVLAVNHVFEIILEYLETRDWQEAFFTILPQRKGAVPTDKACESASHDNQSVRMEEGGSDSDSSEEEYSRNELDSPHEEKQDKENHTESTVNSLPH
Chain of UniProt Q9BZL1 (Q9BZL1 whole entry, looked up): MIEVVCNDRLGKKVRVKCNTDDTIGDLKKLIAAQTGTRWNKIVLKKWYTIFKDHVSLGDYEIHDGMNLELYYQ
Chain of UniProt Q9H3M7 (Q9H3M7 whole entry, looked up): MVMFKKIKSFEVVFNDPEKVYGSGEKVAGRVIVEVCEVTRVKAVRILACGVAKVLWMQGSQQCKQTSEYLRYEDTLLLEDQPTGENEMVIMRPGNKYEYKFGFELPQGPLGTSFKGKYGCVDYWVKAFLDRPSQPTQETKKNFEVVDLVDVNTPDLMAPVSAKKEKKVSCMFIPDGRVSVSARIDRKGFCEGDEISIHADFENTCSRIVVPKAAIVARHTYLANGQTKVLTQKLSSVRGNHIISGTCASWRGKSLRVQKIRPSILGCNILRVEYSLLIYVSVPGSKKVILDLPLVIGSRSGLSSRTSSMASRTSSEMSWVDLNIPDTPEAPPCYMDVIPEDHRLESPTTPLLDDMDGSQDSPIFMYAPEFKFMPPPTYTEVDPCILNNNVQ

Row | Target | log2 fold change [1] | log2 fold change [2] | log2 fold change [3] | log2 fold change [4] | log2 fold change [5] | log2 fold change [6] | log2 fold change [7] | log2 fold change [8] | log2 fold change [9] | log2 fold change [10] | log2 fold change [11] | log2 fold change [12] | log2 fold change [13] | log2 fold change [14] | log2 fold change [15] | log2 fold change [16] | log2 fold change [17] | log2 fold change [18] | log2 fold change [19] | log2 fold change [20]
1 | TTLL12 (UniProt V9GY16) | 0.144 | 0.13 | -0.193 | -0.05 | 0.074 | -0.061 | -0.072 | -0.167 | 0.128 | 0.229 | -0.32 | -0.339 | -0.165 | -0.333 | 0.031 | -0.009 | – | – | – | –
2 | TTLL12 (UniProt Q14166) | 0.006 | 0.049 | -0.047 | 0.036 | 0.027 | 0.005 | -0.023 | 0 | 0.021 | -0.016 | -0.018 | 0.026 | 0.005 | 0.044 | -0.008 | 0.031 | 0.003 | -0.026 | -0.032 | 0.012
3 | TTC37 (UniProt Q6PGP7) | 0.05 | -0.148 | 0.07 | -0.014 | -0.069 | -0.187 | -0.068 | – | – | 0.051 | 0.012 | -0.024 | 0.012 | -0.012 | 0.154 | -0.043 | 0.047 | -0.019 | -0.188 | -0.15
4 | TRMT10A (UniProt Q8TBZ6) | -0.003 | -0.26 | -0.007 | -0.018 | -0.024 | 0.018 | 0.252 (active) | -0.017 | 0.044 | 0.044 | -0.002 | 0.021 | -0.01 | -0.033 | 0.06 | -0.022 | -0.003 | 0.009 | -0.031 | 0.07
5 | TFAP4 (UniProt Q01664) | -0.063 | -0.042 | 0.017 | -0.025 | 0.018 | -0.09 | 0.055 | 0.135 | -0.016 | -0.061 | 0.057 | 0.004 | -0.26 | -0.109 | 0.058 | 0.038 | 0.141 | 0.046 | – | 0.07
6 | TXNIP (UniProt Q9H3M7) | 0.036 | -0.165 | -0.057 | -0.045 | -0.001 | -0.003 | 0.048 | -0.042 | 0.017 | 0.041 | -0.009 | 0.007 | -0.02 | -0.053 | 0.037 | 0.016 | – | 0.011 | -0.036 | –
7 | TMEM161B (UniProt Q8NDZ6) | 0.051 | -0.08 | -0.017 | 0.174 | 0.007 | -0.068 | -0.133 | 0.052 | -0.01 | 0.09 | -0.026 | 0 | -0.224 | -0.113 | 0.027 | 0.108 | 0.197 | -0.005 | – | -0.012
8 | TPD52L2 isoform 7 (UniProt O43399) | -0.044 | -0.028 | 0.085 | 0.015 | 0 | 0.017 | 0.036 | 0.029 | -0.004 | -0.031 | -0.016 | -0.013 | 0.01 | -0.013 | 0.007 | -0.006 | 0.017 | 0.023 | -0.024 | -0.001
9 | TIMM44 (UniProt O43615) | -0.019 | -0.02 | -0.008 | -0.019 | 0.041 | -0.012 | 0.03 | -0.019 | 0.004 | -0.011 | 0.03 | -0.008 | -0.076 | 0.013 | -0.035 | -0.005 | 0.005 | 0.066 | 0.025 | 0.015
10 | TUBAL3 (UniProt A6NHL2) | -0.018 | -0.01 | -0.076 | -0.114 | -0.004 | -0.011 | -0.134 | -0.025 | 0.037 | 0.078 | 0.002 | 0.056 | -0.145 | 0.116 | – | -0.119 | -0.071 | -0.009 | -0.008 | 0.025
11 | TCP11L1 (UniProt Q9NUJ3) | 0.082 | 0.032 | 0.032 | 0.033 | -0.053 | 0.075 | -0.069 | -0.005 | 0.094 | 0.001 | 0.026 | -0.093 | -0.061 | -0.045 | -0.008 | 0.02 | -0.033 | -0.032 | -0.052 | -0.008
12 | TJP1 (UniProt G3V1L9) | 0.169 | 0.199 | 0.087 | -0.119 | -0.068 | 0.014 | 0.063 | – | – | 0.047 | 0.024 | 0.075 | -0.014 | -0.025 | -0.017 | -0.041 | – | -0.041 | 0.022 | –
13 | TSFM (UniProt P43897) | -0.013 | 0.009 | -0.035 | -0.003 | -0.002 | 0.017 | -0.063 | 0.024 | 0.034 | -0.024 | 0.004 | 0.03 | 0.026 | 0.015 | 0.116 | 0.017 | -0.05 | -0.024 | -0.003 | -0.063
14 | UBXN10 (UniProt Q96LJ8) | 0.064 | 0.026 | 0.057 | -0.089 | -0.072 | 0.027 | 0.018 | -0.012 | 0.041 | 0.03 | 0.016 | 0.002 | -0.012 | 0.014 | -0.001 | 0.069 | 0.044 | – | 0.012 | -0.015
15 | UBL5 (UniProt Q9BZL1) | 0 | 0.002 | -0.02 | 0.011 | -0.079 | 0 | 0.049 | 0.029 | 0.004 | -0.062 | 0.052 | -0.029 | 0.04 | -0.003 | 0.038 | 0.037 | – | -0.056 | 0.032 | –
16 | UFM1 (UniProt P61960) | 0.035 | 0.078 | -0.003 | 0.085 | 0.029 | -0.013 | 0.123 | 0.066 | 0.013 | -0.009 | 0.059 | 0.008 | -0.014 | -0.003 | -0.097 | -0.038 | 0.072 | -0.04 | -0.007 | 0.109
